Data published in the supplement of paper PMC8728848.
Only a selection was taken, and the strongest signals are over-represented in it overall.

Legend:
Test in all cases: glycan array binding signal (z-score within array); higher = stronger binding
Details in all cases: glycan notation: IUPAC condensed, linker removed
[1] = tested on: GlcNAc(b1-3)[GlcNAc(b1-6)]GalNAc
Method in brief: (§1)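 Negative Z-scores can be read as non-binding. The Z-score is calculated within each array and then averaged across arrays of one protein sequence at different concentrations or buffers and across linkers. Arrays, 3228 in all, were curated from the Consortium for Functional Glycomics database and kept only where the protein sequence was available.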

[2] = tested on: GlcNAc(b1-4)GlcNAc(b1-4)GlcNAc(b1-4)GlcNAc(b1-4)GlcNAc
Method in brief: as §1

[3] = tested on: GlcNAc(b1-3)[GlcNAc(b1-6)]Gal(b1-4)GlcNAc
Method in brief: as §1

GlcNAc(b1-6)GalNAc = tested on: GlcNAc(b1-6)GalNAc
Method in brief: as §1

GlcNAc(b1-4)GlcNAc = tested on: GlcNAc(b1-4)GlcNAc
Method in brief: as §1

[4] = tested on: GlcNAc(b1-3)Gal(b1-4)GlcNAc
Method in brief: as §1

Kdn(a2-3)Gal(b1-3)GlcNAc = tested on: Kdn(a2-3)Gal(b1-3)GlcNAc
Method in brief: as §1

[5] = tested on: GlcNAc(b1-4)Gal(b1-4)GlcNAc
Method in brief: as §1

GlcNAc(b1-3)Gal(b1-4)Glc = tested on: GlcNAc(b1-3)Gal(b1-4)Glc
Method in brief: as §1

GlcNAc(b1-3)GalNAc = tested on: GlcNAc(b1-3)GalNAc
Method in brief: as §1

Q: BambL (Burhholderia ambifaria), Q0B4G1 was tested. Which “glycan array binding signal (z-score)” value [1] did it give?
A: Its value is -0.313.

Q: What about the “glycan array binding signal (z-score)” value [2] of the same substance?
A: Its value is -0.314.

Q: What does the source list for GspB (Streptococcus gordonii), Q939N5?
A: glycan array binding signal (z-score) [3]: -0.418; glycan array binding signal (z-score) (GlcNAc(b1-6)GalNAc): -0.73

Q: For “SpGH101 (Streptococcus pneumoniae), Q8DR60”, which “glycan array binding signal (z-score)” value (GlcNAc(b1-4)GlcNAc) is on record?
A: Its value is -0.14.

Q: How did the “glycan array binding signal (z-score)” value [4] turn out when AgI/IIC123-GFP (Streptococcus mutans) was run?
A: Its value is -0.479.

Q: And the “glycan array binding signal (z-score)” value (Kdn(a2-3)Gal(b1-3)GlcNAc)?
A: Its value is -0.106.

Q: Which “glycan array binding signal (z-score)” value [5] does the source give for LcI (Legionella pneumophila) here?
A: The value was 4.

Q: With Wza (Escherichia coli), P0A930 as the substance, how does the “glycan array binding signal (z-score)” value [3] read?
A: Its value is 3.12.

Q: Which “glycan array binding signal (z-score)” value (GlcNAc(b1-3)Gal(b1-4)Glc) does the source give for Epa22 here?
A: Its value is -0.695.

Q: What about the “glycan array binding signal (z-score)” value (GlcNAc(b1-3)GalNAc) of the same substance?
A: The value was -0.435.
